Results filed as inconclusive are left out. Activity calls are given as the source filed them. Unless noted, calls follow the shape of the dose curve; as a rule, active = well fitted curve in the direction sought with a large enough effect; inconclusive = small, poorly fitted or top-dose-only effect, or another doubt; inactive = no such curve, though single readings can be large; an effect the other way counts as inactive or inconclusive.
Key:
[1] = target: Atrial natriuretic peptide receptor 2 (Homo sapiens) (UniProt P20594); assay: Natriuretic polypeptide receptor (hNpr2) antagonism - Pilot subtype selectivity assay (AID 1347050; calls by dose curve); conditions: NPR2-expressing cells, cGMP antagonist-mode read-out; series mostly up to 38.3 µM
Atrial natriuretic peptide receptor 2 (Homo sapiens), sequence (P20594 whole entry, looked up): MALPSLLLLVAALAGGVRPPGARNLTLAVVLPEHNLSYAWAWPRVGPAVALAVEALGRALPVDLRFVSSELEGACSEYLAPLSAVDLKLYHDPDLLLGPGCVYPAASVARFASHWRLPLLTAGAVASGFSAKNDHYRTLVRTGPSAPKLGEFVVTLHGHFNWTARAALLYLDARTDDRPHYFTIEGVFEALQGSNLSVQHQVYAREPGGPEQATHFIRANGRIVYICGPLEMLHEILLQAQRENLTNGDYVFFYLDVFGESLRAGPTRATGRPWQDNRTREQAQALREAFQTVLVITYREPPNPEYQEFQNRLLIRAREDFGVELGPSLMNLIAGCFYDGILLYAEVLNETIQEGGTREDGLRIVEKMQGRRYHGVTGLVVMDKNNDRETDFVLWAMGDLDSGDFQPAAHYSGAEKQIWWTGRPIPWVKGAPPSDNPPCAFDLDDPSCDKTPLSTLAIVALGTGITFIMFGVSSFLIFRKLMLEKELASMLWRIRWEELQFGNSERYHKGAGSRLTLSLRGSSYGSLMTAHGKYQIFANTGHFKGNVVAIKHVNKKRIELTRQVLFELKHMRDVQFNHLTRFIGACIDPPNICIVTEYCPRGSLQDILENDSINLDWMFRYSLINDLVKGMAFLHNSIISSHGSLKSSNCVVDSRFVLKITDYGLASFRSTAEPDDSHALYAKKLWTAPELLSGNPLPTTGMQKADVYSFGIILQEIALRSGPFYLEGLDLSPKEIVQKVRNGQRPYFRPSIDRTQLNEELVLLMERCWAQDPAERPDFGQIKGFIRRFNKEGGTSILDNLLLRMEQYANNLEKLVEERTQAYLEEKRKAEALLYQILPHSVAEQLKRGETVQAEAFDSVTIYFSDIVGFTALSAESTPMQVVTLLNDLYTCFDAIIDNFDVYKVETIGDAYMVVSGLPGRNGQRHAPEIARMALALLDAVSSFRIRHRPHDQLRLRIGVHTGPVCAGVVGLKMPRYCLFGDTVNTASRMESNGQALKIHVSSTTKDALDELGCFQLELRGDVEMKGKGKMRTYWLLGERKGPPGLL
Summary of the method: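 HEK293 cells expressing hNpr2 and a GloSensor cGMP luciferase sensor, 1500/well, preloaded 2 h with 2% GloSensor reagent, compound 30 min, then 1 nM hNppC for 20 min. Antagonism from luminescence after versus baseline pre-read; LOPAC in 1:5 titrations.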

[2] = target: T1, Tyrosine-protein phosphatase non-receptor type substrate 1 (Homo sapiens) + Leukocyte surface antigen CD47 (Homo sapiens) (UniProt P78324+Q08722); assay: CD47-SIRPalpha protein protein interaction - LANCE assay qHTS validation (AID 1347057; active = well fitted curve in the direction sought with a large enough effect in the signal ratio, with a control signal flat, not every such curve was filed as active; the % refers to the signal ratio); conditions: Recombinant CD47-His / biotin-SIRPalpha, TR-FRET ratio; series mostly up to 38.3 µM
T1 sequence (P78324 whole entry, looked up): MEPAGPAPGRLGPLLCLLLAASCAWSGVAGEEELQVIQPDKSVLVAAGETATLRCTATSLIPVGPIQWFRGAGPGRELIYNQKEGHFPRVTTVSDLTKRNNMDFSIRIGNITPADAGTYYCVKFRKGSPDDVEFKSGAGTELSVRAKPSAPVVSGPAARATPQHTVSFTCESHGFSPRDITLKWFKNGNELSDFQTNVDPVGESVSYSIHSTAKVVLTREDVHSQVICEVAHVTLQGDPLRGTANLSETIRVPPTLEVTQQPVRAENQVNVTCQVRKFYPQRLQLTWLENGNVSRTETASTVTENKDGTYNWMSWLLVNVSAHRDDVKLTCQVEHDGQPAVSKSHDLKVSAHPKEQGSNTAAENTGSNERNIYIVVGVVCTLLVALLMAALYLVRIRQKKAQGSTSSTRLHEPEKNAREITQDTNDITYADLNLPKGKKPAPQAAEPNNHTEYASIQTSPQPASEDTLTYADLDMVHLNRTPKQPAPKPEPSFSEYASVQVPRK
T1 sequence (Q08722 whole entry, looked up): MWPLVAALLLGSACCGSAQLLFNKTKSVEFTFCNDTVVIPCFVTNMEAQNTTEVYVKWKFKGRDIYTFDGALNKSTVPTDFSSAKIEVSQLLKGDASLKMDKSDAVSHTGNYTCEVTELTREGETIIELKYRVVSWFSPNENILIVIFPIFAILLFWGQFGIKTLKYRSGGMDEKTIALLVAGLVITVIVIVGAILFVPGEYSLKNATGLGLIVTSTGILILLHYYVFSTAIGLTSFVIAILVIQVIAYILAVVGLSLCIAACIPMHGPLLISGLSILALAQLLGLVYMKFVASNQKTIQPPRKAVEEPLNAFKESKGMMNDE
Summary of the method: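 First, His-tagged CD47 and Eu-labelled anti-His antibody met the compound for 30 min; next, site-specifically biotinylated SIRPalpha was added for 30 min; finally streptavidin-APC was added before reading the TR-FRET ratio.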

[3] = target: T1, Tyrosine-protein phosphatase non-receptor type substrate 1 (Homo sapiens) + Leukocyte surface antigen CD47 (Homo sapiens); assay: CD47-SIRPalpha protein protein interaction - HTRF assay qHTS validation (AID 1347058; active = well fitted curve in the direction sought with a large enough effect in the signal ratio, not every such curve was filed as active; the % refers to the signal ratio;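 also: recombinant soluble extracellular CD47 with His tag and biotinylated SIRPalpha domains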); conditions: TR-FRET HTRF CD47-His / biotin-SIRPalpha binding, ratio 665/615; series mostly up to 38.3 µM
Summary of the method: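 TR-FRET read (Ch1/Ch2 ratio) of soluble extracellular CD47 and Avi-biotinylated SIRPalpha domains in PBS pH 7.4 with 0.05% IGEPAL; 7-point compound titration. Sequential 30 min room-temperature steps; non-biotinylated SIRPalpha as control inhibitor.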

[4] = target: T1, Tyrosine-protein phosphatase non-receptor type substrate 1 (Homo sapiens) + Leukocyte surface antigen CD47 (Homo sapiens); assay: CD47-SIRPalpha protein protein interaction - Alpha assay qHTS validation (AID 1347059); conditions: AlphaScreen CD47-His/biotin-SIRPalpha binding, LOPAC; series mostly up to 38.3 µM;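 also: bead proximity luminescence from CD47 binding SIRPalpha after compound preincubation with SIRPalpha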
Summary of the method: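 Biotinylated Avi-tagged SIRPalpha (25 nM) preincubated 30 min with compound, then His-tagged CD47 (12.5 nM) added 30 min; AlphaScreen with Ni-NTA acceptor and streptavidin donor beads. PBS pH 7.4, 0.05% IGEPAL, room temperature; 7-point titrations.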

[5] = target: Parathyroid hormone/parathyroid hormone-related peptide receptor (Homo sapiens) (UniProt Q03431); assay: qHTS for PTHR1 Agonists: Optimization Screen against the NCGC LOPAC library (AID 1347079); conditions: HEK293 GP2 PTHR1 GloSensor cAMP luminescence, 1 h; series mostly up to 57.1 µM;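 also: GloSensor cAMP luminescence in HEK-293 GP2 cells expressing human PTHR1 with IBMX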
Parathyroid hormone/parathyroid hormone-related peptide receptor (Homo sapiens), sequence (Q03431 whole entry, looked up): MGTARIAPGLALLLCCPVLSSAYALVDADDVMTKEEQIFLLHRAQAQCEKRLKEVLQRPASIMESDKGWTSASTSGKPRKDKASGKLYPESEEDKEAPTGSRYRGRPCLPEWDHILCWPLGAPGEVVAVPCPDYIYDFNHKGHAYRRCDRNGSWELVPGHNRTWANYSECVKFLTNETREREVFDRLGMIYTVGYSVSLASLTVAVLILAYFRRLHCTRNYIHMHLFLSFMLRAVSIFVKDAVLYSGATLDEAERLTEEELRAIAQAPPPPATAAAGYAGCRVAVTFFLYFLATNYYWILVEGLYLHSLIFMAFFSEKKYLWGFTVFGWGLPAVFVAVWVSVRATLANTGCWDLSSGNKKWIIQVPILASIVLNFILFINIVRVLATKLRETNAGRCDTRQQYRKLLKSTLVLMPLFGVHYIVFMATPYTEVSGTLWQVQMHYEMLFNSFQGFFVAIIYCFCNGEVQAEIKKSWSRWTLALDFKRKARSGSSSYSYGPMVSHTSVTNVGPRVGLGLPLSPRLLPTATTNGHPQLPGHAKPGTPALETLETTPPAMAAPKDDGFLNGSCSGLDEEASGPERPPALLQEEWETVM
Summary of the method: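 Agonist readout: GloSensor cAMP luminescence, read after 15 min at room temperature. HEK-293-derived GP2 line carries PTHR1; compounds tested as a titration for 1 hr at 37C in presence of IBMX. M-PTH (1-15) served as control.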

[6] = qHTS of pediatric cancer cell lines to identify multiple opportunities for drug repurposing: Primary screen for TC32 cells (AID 1347089); conditions: TC32 Ewing sarcoma viability, CellTiter-Glo luminescence, 48 h; series mostly up to 45.8 µM; also: nearly all actives have a fitted effect of over 60% in size
Summary of the method: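 qHTS, TC32, 48 h drug treatment, CellTiter-Glo luminescence as a proxy for metabolically active cells; primary top concentration 46 µM (MIPE 11-pt, NPC 8-pt); confirmatory 11-pt.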

[7] = qHTS of pediatric cancer cell lines to identify multiple opportunities for drug repurposing: Primary screen for DAOY cells (AID 1347090); conditions: DAOY medulloblastoma viability, CellTiter-Glo luminescence, 48 h; series mostly up to 46 µM; also: nearly all actives have a fitted effect of over 55% in size
Summary of the method: (§1)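 Viability measured as metabolically active cells via CellTiter-Glo luminescence following 48 hours of compound exposure, 11-point dilutions in confirmatory testing. 500-1,000 cells/well plated 5 hours before dosing; controls were DMSO and 2.3 µM bortezomib.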

[8] = qHTS of pediatric cancer cell lines to identify multiple opportunities for drug repurposing: Primary screen for SJ-GBM2 cells (AID 1347091); conditions: SJ-GBM2 viability, CellTiter-Glo luminescence, 48 h; series mostly up to 46 µM; also: potency is read from the fitted curve at half-maximal effect
Summary of the method: as §1

[9] = NS1 protein of Zika virus - qHTS assay to identify small molecule inhibitors in human HEK 293 cells (AID 1347053); conditions: HEK293 ZIKV MR766 infection, NS1 TR-FRET, 24 h; series mostly up to 46.1 µM; also: nearly all actives have a fitted effect of over 55% in size
Summary of the method: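 HEK 293; 20 h pre-culture, 37 C/5% CO2; cpd 1 h pre-infection; ZIKV MR766, MOI = 0.5, 24 h, 37 C; TR-FRET NS1 readout (two anti-NS1 Abs); norm. to no-virus vs infected.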

[10] = qHTS of pediatric cancer cell lines to identify multiple opportunities for drug repurposing: Primary screen for A673 cells (AID 1347092); conditions: A673 Ewing sarcoma viability, CellTiter-Glo ATP luminescence, 48 h; series mostly up to 46 µM; also: nearly all actives have a fitted effect of over 45% in size
Summary of the method: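 Luminescence from CellTiter-Glo, taken after 15 min at room temperature, served as the proxy for metabolically active cells following 48 h treatment. Both potency and efficacy were taken from curves fitted to the titration data.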

Measured: Potency

CN/C(=C\[N+](=O)[O-])NCCSCc1ccc(CN(C)C)o1
inactive: [1] | [2] | [3] | [4] | [5] | [6] | [7] | [8]

CN(C)[C@@H]1C(=O)C(C(N)=O)=C(O)[C@@]2(O)C(=O)C3=C(O)c4c(O)ccc(Cl)c4[C@@H](O)[C@H]3C[C@@H]12
inactive: [1] | [9] | [2] | [5] | [6] | [7] | [8] | [10]

CN(C)CC/C=C1\c2ccccc2COc2ccccc21
inactive: [1] | [9] | [2] | [4] | [5] | [6] | [7] | [8]

Cc1ccc(Cl)c(Nc2ccccc2C(=O)O)c1Cl
inactive: [1] | [9] | [2] | [4] | [5] | [6] | [10]

Brc1c(NC2=NCCN2)ccc2nccnc12
inactive: [1] | [9] | [2] | [4] | [5] | [6] | [7] | [8] | [10]

CCN(CC)CCNC(=O)c1cc(S(C)(=O)=O)ccc1OC
inactive: [1] | [9] | [2] | [4] | [5] | [6] | [7] | [8] | [10]

CCN1CCc2nc(N)oc2CC1
inactive: [1] | [9] | [2] | [4] | [5] | [6] | [7] | [8] | [10]

Cc1nc2ccccn2c(=O)c1CCN1CCC(C(=O)c2ccc(F)cc2)CC1
inactive: [1] | [9] | [2] | [4] | [5] | [6] | [7] | [8]

Cc1cc(C)c(/C=C2\C(=O)Nc3ccccc32)[nH]1
inactive: [1] | [9] | [2] | [4] | [5] | [6] | [7] | [8] | [10]

c1ccc2c(c1)CCCC2C1=NCCN1 (stereo unspecified)
inactive: [1] | [9] | [3] | [5] | [6] | [7] | [8] | [10]

C[C@]12CCC(=O)C=C1CC[C@@H]1[C@@H]2CC[C@@]2(C)[C@H]1CC[C@]2(O)C(=O)CO
inactive: [1] | [2] | [3] | [4] | [5] | [6] | [7] | [8] | [10]

CCCNC(C)C(=O)Nc1ccccc1C (stereo unspecified)
inactive: [1] | [2] | [3] | [4] | [5] | [6] | [7] | [8] | [10]

CCOC(=O)C1=C(C)NC(C)=C(C(=O)OC)C1c1cccc(Cl)c1Cl (stereo unspecified)
inactive: [1] | [2] | [3] | [4] | [5] | [6] | [7] | [8] | [10]

CN(C)CCCN1c2ccccc2Sc2ccc(C(F)(F)F)cc21
inactive: [9] | [5] | [7]

CNCCCN1c2ccccc2CCc2ccccc21
inactive: [9] | [2] | [3] | [4] | [5] | [6] | [7]

OCCN1CCN(CC/C=C2/c3ccccc3Sc3ccc(C(F)(F)F)cc32)CC1
inactive: [1] | [2] | [3] | [4] | [5] | [7]
active: [8] 21.1 µM

O=C1NCN(c2ccccc2)C12CCN(CCCC(c1ccc(F)cc1)c1ccc(F)cc1)CC2
active: [8] 23.7 µM
inactive: [1] | [5]

CCn1nc(C(=O)O)c(=O)c2cc3c(cc21)OCO3
inactive: [1] | [2] | [4] | [5] | [6] | [7] | [8] | [10]

CCc1c(C)[nH]c2c1C(=O)C(CN1CCOCC1)CC2 (stereo unspecified)
inactive: [1] | [2] | [3] | [4] | [5] | [6] | [7] | [8] | [10]

CCCCOCCOCCOCc1cc2c(cc1CCC)OCO2
inactive: [9] | [6] | [7] | [8] | [10]

OCCN1CCN(CCCN2c3ccccc3C=Cc3ccccc32)CC1
inactive: [9] | [2] | [3] | [4] | [5] | [6] | [7] | [8] | [10]

CN(C)CCCN1c2ccccc2Sc2ccccc21
inactive: [2] | [3] | [4] | [5] | [6] | [7]

C[C@]12CCC(=O)C=C1CC[C@@H]1[C@@H]2C(=O)C[C@@]2(C)[C@H]1CC[C@]2(O)C(=O)CO
inactive: [1] | [2] | [3] | [4] | [5] | [6] | [7] | [8] | [10]

CCN(CC)CCCN(c1ccccc1)C1Cc2ccccc2C1
inactive: [2] | [3] | [4] | [5] | [6] | [7]

COc1ccc(CN(CCN(C)C)c2ccccn2)cc1
inactive: [1] | [2] | [3] | [4] | [5] | [6] | [7] | [8] | [10]
